# Source: PubChem
# Rows were chosen to be rich in hits. Some 1.3% of all compounds tested hit in one or more screens of this group.
# IDE cell activ – boosts human insulin-degrading enzyme activity in HEK cells; P14735; FAbeta-B cleavage, fluorescence polarization; 0% vehicle, 100% cell-free pure enzyme wells; activation, % at 5.96 µM; hit rate 0.073% among 340,000;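 active = activation above the mean of all tested compounds plus 3 SD, set per screening campaign, cut at about 17% in these data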
# PKA-R2B activ – PKA-R2B complex activation; PKA-R2B holoenzyme dissociation, Cy5-IP20 fluorescence polarization; R2B truncated from residue 108, S112A mutant; 0% DMSO only, 100% 113 µM cGMP; activation, % at 11.4 µM; hit rate 0.079% among 340,000; P22694+P31323;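 active = activation above a cutoff set at the mean over all compounds plus 3 SD, cut at about 18% in these data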;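 note: higher means more holoenzyme dissociation and a rise in polarization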
# PKA-R1A act – PKA-R1A complex activation; activation, % at 11.4 µM; hit rate 0.083% among 340,000; PKA-R1A dissociation, Cy5-IP20 fluorescence polarization; scaled: DMSO 0%, 113 µM cGMP 100%; P00514+P68181;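 active = percent activation above the mean of all tested compounds plus 3 SD, cut at about 19% in these data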;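 note: higher means more PKAc released from R1A so a rise in polarization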
# E coli Lon inh – inhibitors of E. coli Lon protease; P0A9M0; purified E. coli Lon protease, fluorescence polarization; inhibition, % at 7.94 µM; hit rate 0.42% among 360,000; AID 602123; in the data active = inhibition above about 13%, passing the limit was not always enough;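 note: 0% = enzyme with probe and DMSO and 100% = no enzyme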
# Rin1 Abl inh – inhibitors of human Rin1-Abl protein interaction. P00519+Q13671. TR-FRET Rin1/Abl binding, biochemical. inhibition, % at 7.35 µM. hit rate 0.4% among 360,000; in the data active = inhibition above about 5%, passing the limit was not always enough
# Target sequence (P00519 whole entry, looked up): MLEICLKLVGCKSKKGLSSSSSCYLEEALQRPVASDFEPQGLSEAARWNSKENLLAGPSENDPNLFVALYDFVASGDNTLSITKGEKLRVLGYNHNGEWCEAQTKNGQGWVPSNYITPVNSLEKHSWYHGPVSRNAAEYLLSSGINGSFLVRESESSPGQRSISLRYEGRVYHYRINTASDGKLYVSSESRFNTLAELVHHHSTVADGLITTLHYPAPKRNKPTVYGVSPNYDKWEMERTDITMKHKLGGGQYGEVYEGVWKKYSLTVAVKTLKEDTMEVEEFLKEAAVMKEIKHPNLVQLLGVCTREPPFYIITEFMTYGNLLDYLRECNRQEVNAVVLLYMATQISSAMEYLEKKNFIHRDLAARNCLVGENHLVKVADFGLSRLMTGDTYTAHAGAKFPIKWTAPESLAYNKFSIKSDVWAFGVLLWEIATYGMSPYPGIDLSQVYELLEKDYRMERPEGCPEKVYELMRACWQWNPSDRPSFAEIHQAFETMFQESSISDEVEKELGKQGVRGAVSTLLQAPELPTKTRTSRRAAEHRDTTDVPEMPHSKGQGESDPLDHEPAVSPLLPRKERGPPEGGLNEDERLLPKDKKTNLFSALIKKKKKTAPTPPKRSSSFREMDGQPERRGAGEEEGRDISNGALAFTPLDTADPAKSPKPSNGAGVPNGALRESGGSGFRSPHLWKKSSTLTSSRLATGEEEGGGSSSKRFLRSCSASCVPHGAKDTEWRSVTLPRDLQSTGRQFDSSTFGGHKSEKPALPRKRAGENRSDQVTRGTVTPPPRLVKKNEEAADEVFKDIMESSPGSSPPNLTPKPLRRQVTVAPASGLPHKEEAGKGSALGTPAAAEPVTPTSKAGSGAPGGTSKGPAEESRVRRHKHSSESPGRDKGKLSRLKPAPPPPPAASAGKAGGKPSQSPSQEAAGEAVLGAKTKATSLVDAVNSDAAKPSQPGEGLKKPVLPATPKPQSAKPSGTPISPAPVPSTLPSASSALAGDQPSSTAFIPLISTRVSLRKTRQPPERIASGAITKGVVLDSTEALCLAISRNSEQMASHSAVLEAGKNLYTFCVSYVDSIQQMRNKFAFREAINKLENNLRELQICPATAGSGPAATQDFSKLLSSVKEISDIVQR
# Target sequence (Q13671 whole entry, looked up): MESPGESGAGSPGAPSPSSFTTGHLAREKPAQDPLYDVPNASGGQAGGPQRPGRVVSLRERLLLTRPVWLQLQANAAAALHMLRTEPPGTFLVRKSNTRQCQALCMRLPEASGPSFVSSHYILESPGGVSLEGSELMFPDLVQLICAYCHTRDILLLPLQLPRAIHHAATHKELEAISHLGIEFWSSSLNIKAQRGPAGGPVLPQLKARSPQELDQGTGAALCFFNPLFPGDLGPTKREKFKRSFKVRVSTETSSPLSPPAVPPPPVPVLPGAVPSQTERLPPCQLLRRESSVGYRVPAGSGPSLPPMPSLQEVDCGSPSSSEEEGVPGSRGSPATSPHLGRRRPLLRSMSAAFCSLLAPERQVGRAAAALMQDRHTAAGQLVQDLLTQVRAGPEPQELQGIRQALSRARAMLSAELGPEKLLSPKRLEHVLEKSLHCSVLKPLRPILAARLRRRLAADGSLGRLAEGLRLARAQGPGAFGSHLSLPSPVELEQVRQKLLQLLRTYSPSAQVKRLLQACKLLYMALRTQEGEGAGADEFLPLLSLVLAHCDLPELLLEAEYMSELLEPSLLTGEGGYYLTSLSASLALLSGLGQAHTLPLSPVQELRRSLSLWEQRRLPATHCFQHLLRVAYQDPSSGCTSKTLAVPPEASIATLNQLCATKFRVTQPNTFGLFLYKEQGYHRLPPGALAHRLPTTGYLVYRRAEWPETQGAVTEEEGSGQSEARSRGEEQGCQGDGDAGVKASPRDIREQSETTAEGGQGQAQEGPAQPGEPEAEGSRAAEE
# IDE cell inh – inhibitors of human insulin-degrading enzyme in cells; P14735; HEK cells, FAbetaB cleavage, fluorescence polarization; inhibition, % at 5.59 µM; hit rate 0.41% among 320,000; AID 434962;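 active = percent inhibition above the average of all tested compounds plus 3 SD, set per screening campaign, cut at about 16% in these data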;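 note: IDE supplied by intact live HEK cells; FP after avidin binding of uncleaved biotin substrate so inhibition keeps polarization high; 0% = DMSO wells and 100% = 60 µM reference IDE inhibitor Ii1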
# Rin1-Abl confirm – Rin1-Abl interaction inhibition confirmation. hit rate 49% among 1,300. shares compounds with Rin1 Abl inh. inhibition, % at 7.35 µM. TR-FRET Rin1-Abl binding, purified proteins
# GFP quencher – quenches GFP fluorescence, counter-screen for Rin1-Abl inhibitors. shares compounds with Rin1 Abl inh. inhibitors/quenchers counterscreen. inhibition, % at 6.75 µM. hit rate 8.5% among 1,300. AID 602125;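 note: ABL1-eGFP fusion protein alone without its partner RIN1-SBP; 0% = protein with vehicle and 100% = wells lacking protein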
# * hit, by the source's call; · = no result shown; ! = not confirmed by another sample. Cut-off read from the data, not from the text of the source, unless noted: active = inhibition above about 6.5%; inactive = the rest.
SMILES,IDE cell activ,PKA-R2B activ,PKA-R1A act,E coli Lon inh,Rin1 Abl inh,IDE cell inh,Rin1-Abl confirm,GFP quencher
O=C1CCC([N+](=O)[O-])C(c2ccc(C(F)(F)F)cc2)N1 (stereo unspecified),6.2,9.6,3.1,-4.5,8.2*,4.3,2.1,-1.6
CCN(CC)CCNC(=O)c1ccc(NC(=O)C2CCN(c3ncnc4sc(C)c(C)c34)CC2)cc1,1.4,-16.6,-12.7,0.3,10.4*,5.8,0.0,-0.1
COCCNC(=O)CS(=O)Cc1nc(-c2ccccc2C)oc1C (stereo unspecified),1.5,6.1,-3.5,1.7,11.7*,3.8,-0.7,0.6
Cc1ccccc1NS(=O)(=O)c1ccc(OCCNS(C)(=O)=O)cc1,-4.4,-5.6,-5.5,1.4,-3.2,1.9,·,·
O=S(=O)(Nc1c(S(=O)(=O)c2ccccc2)c2nc3ccccc3nc2n1C1CCCCC1)c1ccccc1,0.6,5.6,7.7,-1.4,9.8*,7.4,-3.8,0.1
O=C(N/N=C/c1sc2ccccc2c1O)c1cccc2ccccc12,-15.8,-4.4,1.6,-236.5,-3.6,4.0,·,·
COc1ccc(-n2c(Cc3cccn3C)nnc2SCC(=O)Nc2cccc(NC(C)=O)c2)cc1,4.8,-0.1,2.7,-11.9,9.1*,-0.1,-2.7,-0.5
CC(=O)Nc1ccc(Nc2ncnc3c2cnn3-c2ccccc2)cc1,-2.1,-9.4,3.7,-2.3,-4.8,4.2,·,·
C[C@@H]1Cc2c(O)c(O)cc(O)c2C(=O)O1,2.9,5.6,0.9,-1.4,16.3,-4.2,·,·
COc1ccc(CNC2CCCc3ccccc32)c(OC)c1 (stereo unspecified),2.0,-2.4,0.3,5.0,6.2*,·,0.1,-0.4
O=C1C=CC2=C3c4cc(O)c(O)cc4CC3(O)COC2=C1O (stereo unspecified),1.0,-4.5,1.6,11.6,67.1*,·,72.7*,45.4*
COc1ccccc1N(C)S(=O)(=O)c1ccc(Cl)c(C(=O)NCCCN2CCOCC2)c1,-1.7,4.0,-8.0,-1.7,-0.8,-5.7,·,·
COc1ccccc1NC(=O)c1nn(-c2ccc(OC(F)(F)F)cc2)ccc1=O,-1.7,1.0,2.1,-1.0,-2.2,-7.9,·,·
CSc1ccc(/C=N/Nc2ccc(Cl)c(C(=O)O)c2)cc1,-0.8,-3.5,1.4,6.7,-5.1,0.6,·,·
Cc1ccc(C(C(=O)NCC2CCCO2)N(C(=O)c2snc(C(N)=O)c2N)c2ccc3c(c2)OCCO3)cc1 (stereo unspecified),0.9,-12.6,-25.9,11.8,12.9*,-0.9,13.5*,-2.1
Nc1nnc(CCCCc2cccs2)o1,3.8,5.8,-16.3,-0.1,7.6*,·,2.0,-0.5
C=CCN(Cc1ccc(OC)c(OC)c1)C(=O)c1cc2cc(F)ccc2[nH]1,1.9,-9.0,2.9,3.5,2.6,-1.6,·,·
CCc1cccc(NC(=O)Cn2c(=O)oc3cc(S(=O)(=O)N4CCOCC4)ccc32)c1,-0.2,11.7,-2.9,-5.0,6.2,0.3,·,·
COc1ccc(NC(=O)CN(C)S(=O)(=O)c2ccccc2)cc1,3.1,-7.0,-1.3,-3.5,0.0,1.0,·,·
CN(C(=O)c1ccc(NC(=O)Cc2ccc(NC(=O)C3CCN(C(=O)C4CCC4)CC3)cc2)cc1)C1CC1,5.1,-6.2,-4.2,22.8,37.4*,3.3,61.5*,0.1
CC1(C(=O)NCc2ccccc2)Cc2c(-c3cccc(C(N)=O)c3)ccnc2O1 (stereo unspecified),·,·,·,1.5,3.2,·,·,·
Cc1cc(Oc2ccc(=O)n(C)n2)nc(SCCOc2ccccc2)n1,4.7,5.0,5.9,-6.8,33.2*,4.8,-4.6,0.2
O=C(NCCOc1nc(N2CCOCC2)nc(N2CCOCC2)n1)Nc1ccccc1,4.9,5.7,1.8,1.2,6.9*,1.1,2.1,-1.9
CCn1c(CCc2ccccc2)nnc1SCC(N)=O,7.6,2.1,0.5,12.0,6.9*,1.6,-1.1,0.9
COc1ccc2[nH]c(=O)c(CN(Cc3cccs3)C(=S)Nc3cccc(C)c3)cc2c1,5.9,-14.7,-0.4,-1.8,-2.3,-3.8,·,·
SMILES,IDE cell activ,PKA-R2B activ,PKA-R1A act,E coli Lon inh,Rin1 Abl inh,IDE cell inh,Rin1-Abl confirm,GFP quencher
COC(=O)c1sccc1NC(=O)COc1ccccc1Cl,0.6,-2.2,-1.5,0.4,7.4*,11.6,-1.8,0.5
O=C(O)c1nn(CCOc2ccc(Cl)cc2Cl)c(=O)c2ccccc12,-2.7,-3.0,0.5,3.5,-1.3,1.1,·,·
Cc1ccc(C(=O)NC2(O)C(=O)c3ccccc3C2=O)cc1C,0.1,4.3,-3.2,2.0,11.7*,8.1,15.9*,2.7
OC[C@H]1O[C@@H](n2cnc3c(Nc4ccccc4)ncnc32)[C@H](O)[C@@H]1O,-5.3,4.6,0.6,-1.2,-0.9,3.7,·,·
CC(C)(C)C1CCC2(CC1)C(C#N)=C(SCC(=O)Nc1ccccc1)NC(=O)C2C#N (stereo unspecified),5.9,-5.1,-8.0,-5.3,-0.4,4.7,·,·
COc1ccc(C2c3c4c(n(C)c3CCN2C)CCN(C)C4c2ccc(OC)cc2)cc1 (stereo unspecified),6.9,1.3,-2.8,-11.0,6.5*,1.8,-0.3,-1.6
Cc1ccc(-c2nnc(-n3ncc(C#N)c3N)c3ccccc23)cc1C,1.3,6.0,1.2,-0.2,9.3*,-1.5,-0.6,-1.2
CC(=O)Nc1cccc(-c2ccnc3c2CC(C(=O)NCc2ccc(N(C)C)cc2)O3)c1 (stereo unspecified),·,·,·,-21.1,16.9*,·,10.3*,0.7
COc1ccc(/C=C2/SC(=O)N(CCNC(=O)C3CCCN3C(=O)c3cccs3)C2=O)cc1 (stereo unspecified),0.1,1.7,-0.7,1.6,-0.5,-0.4,·,·
O=C(O)CC(C(=O)O)N1C(=O)/C(=C/C=C/c2ccco2)SC1=S (stereo unspecified),-5.2,4.7,6.8,1.3,17.9*,1.4,11.4*,13.1*
O=C(OCCCOC(=O)c1ccc(O)cc1)c1ccc(O)cc1,-5.1,5.9,-8.6,-1.2,19.5*,·,16.8*,0.4
COc1ccc2ncc(S(=O)(=O)c3ccccc3)c(N3CCC4(CC3)OCCO4)c2c1,2.0,-16.2,5.2,-4.8,8.2*,4.3,3.9,0.6
C[n+]1c(-c2ccccc2)cc2c(=Cc3ccccc3)c3ccccc3n21,1.8,8.1,0.6,-2.9,12.7*,·,-5.8,1.8
